Results reported in PubChem BioAssay.
Unmarked numbers belong to inactive results. Calls of active or inactive are those of the source.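 Rule for the calls: active = z-score of at least 1.8 in each of two replicates, scored against plate mean and spread of sample wells; inactive = the rest.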

Assay: galactose survival enhancers in mitochondrial complex I cybrids – cell-based, galactose medium, ATP luminescence, primary screen (AID 1645843);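 note: positive z means more ATP and so rescue of galactose-driven cybrid death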
Conditions: complex I mutant cybrid cells, 72 h, hits give high values

Structure (SMILES) | z-score
Cc1sc2ccccc2c1-c1ccn(CC(=O)Nc2ccnn2C(C)C)n1 | -0.855
Cc1ccc2c(=O)n(C3CC(C)(C)NC(C)(C)C3)cnc2c1C | -0.535
Cc1nsc(NC(=O)N2CCN(c3ccccc3)CC2C)n1 (stereo not given) | 2.15 (active)
CC(C)CC1(CO)CCCN(C(=O)c2cccc(C#CC(C)(C)O)c2)C1 (stereo not given) | -0.79
CN1CCN(c2ccc3cc(Cl)ccc3n2)CC1=O | -0.56
Cc1ccc2c(C(=O)N3CCCC3)cc(-c3cnn(C(C)C)c3)nc2c1 | -0.36
CC(O)Cc1cn(CC2CCN(C(=O)C3CCCCCC3)CC2)nn1 (stereo not given) | -0.51
CCCCC(CC)CN1CCC(n2cc(CNC)nn2)CC1 (stereo not given) | 1
Cn1cc(-c2ccccc2OC2(C(=O)O)CCSCC2)cn1 | 1.44
CCN1CCC(N2CCCC(CN3CCCC3)C2)CC1 (stereo not given) | -0.48
CC(C)(O)c1cn(C2CCN(C(=O)CCC(=O)N3CCCCCC3)CC2)nn1 | -0.545
Cc1ccc2nc(-c3cnc(C(C)(C)C)nc3)cc(C(=O)N(C)C(C)C)c2c1 | -0.47
CCn1c(C)nc2cc(OC3(C(=O)O)CCCCC3)ccc21 | -0.565
CC(C)c1cc(C(=O)N2CCCC(c3ccc(Cl)cc3)C2)on1 (stereo not given) | 0.165
OC1(c2ccccc2)CCN(Cc2ccc(F)cc2Cl)C1 (stereo not given) | -0.93
Cc1nnc(NC(=O)N(C)CC2COc3ccccc3O2)s1 (stereo not given) | 0.025
O=C(C1CCCCCC1)N1CCC(Cn2cc(CCO)nn2)CC1 | -0.51
COc1ccc(CC(=O)NCc2cccc(SC)c2)cc1 | 0.19
CC(C)CN1CCC(CNCc2ccc(C#CC(C)(C)O)s2)CC1 | -1.05
CCOc1ccc2ccccc2c1-c1nc2c(cnn2CC)[nH]1 | -0.255

Structure (SMILES) | z-score
COc1cccc2c(C)cc(N3CCC[C@H]3CO)nc12 | -0.095
c1ccc(CC2CCN(C3CCSC3)CC2)cc1 (stereo not given) | -0.3
CC(=O)N1CCN(C(=O)c2c(-c3ccccc3)nn(-c3ccccc3)c2C)CC1 | -0.38
CC(CCCC(C)(C)O)CCNCC1CCN(c2ccccc2)C1 (stereo not given) | -0.605
NC(=O)NCc1cn(CC2CCN(C(=O)C3CCCCCC3)CC2)nn1 | -0.565
Cc1cc(N2CCCC(Cn3cc(CN)nn3)C2)nc(-c2ccccc2O)n1 (stereo not given) | -0.9
O=C(C1CCCCCC1)N1CCC(n2cc(-c3ccccc3)nn2)CC1 | -0.495
Cc1cnc(CN(C)Cc2ccc(-c3nc(C(F)(F)F)c(C)c(=O)[nH]3)cc2)[nH]1 | -0.58
Cc1csc2c(=O)n(Cc3ccc(Cl)s3)cnc12 | -0.505
Cc1cc(C)n(CC(C)n2cnc3sc4c(c3c2=O)CCCCC4)n1 (stereo not given) | 2.45 (active)
c1nc(-c2ccc3c(c2)OCCO3)c2sccc2n1 | 0.225
C=C1C2(C(=O)N3CCC(c4ccccc4F)C3)CCC(C2)C1(C)C (stereo not given) | 1.09
CCN1CC(Cn2cnc3c(C)c(C)ccc3c2=O)CC1=O (stereo not given) | -0.145
CCn1ccnc1CN(C)Cc1ccc(-c2nc(C(F)(F)F)c(C)c(=O)[nH]2)cc1 | 0.66
CC(=O)c1c(C)nn(CC(=O)Nc2ccnn2C2CCCCC2)c1C | 0.2
Cc1nn(C)c(C)c1-c1ccnc(NCc2cnc3ccccn23)n1 | -0.925
COc1cccc2ccc(N3CCN(Cc4ccccn4)CC3)nc12 | -0.51
c1ccc(-c2nccn2Cc2nc(-c3ccccn3)no2)cc1 | 1.27
CCC(Nc1ncc(C)c(-c2cnn(C)c2)n1)c1nc2ccc(C)cc2[nH]1 (stereo not given) | -0.955
Cc1nc(C(=O)N2CCCC(Cn3cc(-c4ccsc4)nn3)C2)cs1 (stereo not given) | -0.08
